Screens from PubChem BioAssay.
Only a selection was taken, and hits are over-represented in it overall.
Dicer inh: blocks human Dicer maturation of pre-miR-21 | Q9UPY3 | cat-ELCCA pre-miR-21 Dicer processing, chemiluminescence; active compounds read high | actives 6% (n = 47,000) | z-score at 25 µM; in the data active means z-score above about 3, passing the limit was not always enough;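 further: higher signal means more uncleaved substrate so more Dicer inhibition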
Target sequence (Q9UPY3 whole entry, looked up): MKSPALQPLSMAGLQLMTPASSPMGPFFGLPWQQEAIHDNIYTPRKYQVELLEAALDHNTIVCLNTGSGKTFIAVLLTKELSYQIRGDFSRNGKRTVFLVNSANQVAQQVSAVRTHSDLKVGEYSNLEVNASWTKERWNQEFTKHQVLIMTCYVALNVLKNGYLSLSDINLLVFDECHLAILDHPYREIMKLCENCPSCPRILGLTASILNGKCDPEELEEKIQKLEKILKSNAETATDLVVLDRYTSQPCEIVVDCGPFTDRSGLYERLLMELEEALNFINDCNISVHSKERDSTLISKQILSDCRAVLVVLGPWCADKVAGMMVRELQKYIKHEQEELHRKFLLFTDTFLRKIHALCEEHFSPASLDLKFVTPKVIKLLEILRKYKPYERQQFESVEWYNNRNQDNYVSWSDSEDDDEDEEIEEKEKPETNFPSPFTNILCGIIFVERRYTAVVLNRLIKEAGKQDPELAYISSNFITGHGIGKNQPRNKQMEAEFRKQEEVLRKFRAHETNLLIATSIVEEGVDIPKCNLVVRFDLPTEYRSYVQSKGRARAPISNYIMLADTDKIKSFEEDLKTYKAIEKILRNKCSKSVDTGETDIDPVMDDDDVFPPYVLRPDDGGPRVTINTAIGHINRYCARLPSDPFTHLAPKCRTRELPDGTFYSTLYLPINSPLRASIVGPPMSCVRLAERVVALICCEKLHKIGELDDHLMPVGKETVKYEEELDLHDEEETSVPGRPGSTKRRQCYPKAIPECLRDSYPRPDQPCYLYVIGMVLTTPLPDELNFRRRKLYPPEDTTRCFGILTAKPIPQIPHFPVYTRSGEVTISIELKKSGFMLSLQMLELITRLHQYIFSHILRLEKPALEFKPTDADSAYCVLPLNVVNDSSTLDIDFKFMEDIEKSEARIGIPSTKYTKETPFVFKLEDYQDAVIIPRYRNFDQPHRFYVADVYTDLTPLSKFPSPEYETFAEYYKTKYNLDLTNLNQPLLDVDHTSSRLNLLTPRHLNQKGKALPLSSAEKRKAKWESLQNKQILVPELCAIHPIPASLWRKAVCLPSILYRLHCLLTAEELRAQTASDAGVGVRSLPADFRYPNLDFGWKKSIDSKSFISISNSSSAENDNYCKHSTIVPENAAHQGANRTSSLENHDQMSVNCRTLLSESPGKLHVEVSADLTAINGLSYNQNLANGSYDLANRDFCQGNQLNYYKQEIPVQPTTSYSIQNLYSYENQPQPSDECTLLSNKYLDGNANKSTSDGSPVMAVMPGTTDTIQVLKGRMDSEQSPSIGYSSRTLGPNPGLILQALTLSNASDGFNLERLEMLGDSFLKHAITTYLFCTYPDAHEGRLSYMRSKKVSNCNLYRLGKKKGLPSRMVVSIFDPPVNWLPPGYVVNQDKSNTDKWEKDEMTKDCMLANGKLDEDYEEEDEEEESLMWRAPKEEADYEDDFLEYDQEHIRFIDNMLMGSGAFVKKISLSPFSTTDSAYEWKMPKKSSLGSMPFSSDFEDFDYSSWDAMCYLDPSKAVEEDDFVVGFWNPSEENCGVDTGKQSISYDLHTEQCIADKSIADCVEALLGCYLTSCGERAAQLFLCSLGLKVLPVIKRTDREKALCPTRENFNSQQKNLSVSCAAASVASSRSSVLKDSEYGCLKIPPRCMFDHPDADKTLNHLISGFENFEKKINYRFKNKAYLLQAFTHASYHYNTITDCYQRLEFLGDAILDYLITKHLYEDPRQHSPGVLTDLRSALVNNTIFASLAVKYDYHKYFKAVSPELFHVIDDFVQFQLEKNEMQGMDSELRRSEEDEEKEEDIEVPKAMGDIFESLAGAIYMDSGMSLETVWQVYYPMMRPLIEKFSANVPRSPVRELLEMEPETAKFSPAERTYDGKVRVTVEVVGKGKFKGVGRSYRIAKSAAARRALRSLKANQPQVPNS
A number is an active result; 0 = inactive.

SMILES	Dicer inh
Oc1ccc(/C=N/N=C/c2ccc(O)cc2O)c(O)c1	0
O=c1cc(Nc2ccc(F)cc2)c2ccccc2o1	0
Cc1cc(C)cc(NC(=O)c2cc3n(n2)C(C(F)(F)F)CC(c2ccco2)N3)c1 (stereo unspecified)	0
O=C(O)c1ccc(N2C(=O)CCC2=O)cc1	4.8
COC(=O)C1=C(C)NC(C)=C(C(=O)OCC(C)C)C1c1ccccc1[N+](=O)[O-] (stereo unspecified)	3.9
CC1(C)CC(=O)C(C(C2=C(O)CC(C)(C)CC2=O)c2cc(Br)ccc2O)C(=O)C1 (stereo unspecified)	0
COc1ccc(-n2c(-c3ccccc3)noc2=O)cc1Cl	0
CC(C)c1ccc(OCc2nc(-c3ccccc3)no2)cc1	0
Clc1cc(Cl)c(Cl)c(-n2cccc2)c1Cl	0
CC(C)(O)C#Cc1ccc(/C=N/O)cc1	0
Cc1cc(C)c2c(c1)-c1cc(C)nn1C(c1ccc(N3CCOCC3)cc1)N2 (stereo unspecified)	0
COc1nc2c(c(-c3ccc(Cl)cc3Cl)c1C#N)CCc1ccccc1-2	3.1
CC1CCCC(C)N1C(=O)Cn1cc(C(=O)c2ccco2)c2ccccc21 (stereo unspecified)	0
Cc1ccc(-c2cc(O)cc3sc(=O)oc23)cc1	8.1
Fc1ccc2[nH]c(CN3CCN(c4ccccn4)CC3)cc2c1	0
COc1ccc(-c2cc(C(F)(F)F)nc(SCCC(=O)N3CCCC3)n2)cc1	3.3
C#CCNc1sc(C(C)=O)cc1[N+](=O)[O-]	0
CC(=O)NC12CC3CC(C1)CC(O[N+](=O)[O-])(C3)C2	0
CC1=CC(C)(C)N(C(=O)NC2CCCCC2)c2ccccc21	0
Cc1cc(C)n2c(SC3CCCCC3NS(=O)(=O)c3ccc(Cl)cc3)nnc2n1 (stereo unspecified)	3.6
O=S(=O)(Nc1nc(SCc2ccc(Cl)cc2)n[nH]1)c1ccc(F)cc1	0
Cc1ccc(C(=O)O)cc1-n1c(C)ccc1C	0
CCOc1cc(C2Nc3c(C)cc(C)cc3-c3cc(C)nn32)ccc1O (stereo unspecified)	0
Cc1cc(O)c2c(c1)C(=O)c1cc(O)cc(O)c1C2=O	0
Cc1nc(-c2ccc(-c3nc(C)c(-c4ccccc4)o3)cc2)oc1-c1ccccc1	0
SMILES	Dicer inh
CCOC(=O)Cc1csc(NS(=O)(=O)c2cc(C)c(Cl)cc2Cl)n1	0
N#Cc1nc(-c2ccc(F)cc2)oc1N1CCOCC1	0
CC(C)c1ccc(NC(=S)N=C(N)N)cc1	0
Cc1cc(=O)n(C)c(=O)n1CCCCN1CCOCC1	0
CC1(C)CC(=O)C2=C(C1)N=C1c3ccccc3C(=O)C1C2c1cccc(F)c1 (stereo unspecified)	0
Brc1ccc(-c2ccc(/C=C/c3nc4ccccc4o3)o2)cc1	8.2
CCCC(Nc1ncnc2ccccc12)C(=O)O (stereo unspecified)	0
CCN(CC)c1ncc2c(=S)[nH]c(=S)[nH]c2n1	0
COc1ccc(-c2nnc(SCc3cccc4ccccc34)o2)cc1	0
COc1cc(/C=N/NC(=S)Nc2ccc(F)cc2)ccc1OS(C)(=O)=O	0
Cc1ccc(CNc2ncc(-c3ccc(C)cc3)n2C)cc1	0
CCOc1ccc(S(=O)(=O)N(C(=O)C(C)C)c2ccc3oc(=O)sc3c2)cc1	3.1
Cc1ccc2ncnc(NC(CC(C)C)C(=O)O)c2c1 (stereo unspecified)	0
Cc1ccc2c(c1)-c1cc(C)nn1C(c1ccc(O)c(O)c1)N2 (stereo unspecified)	3.5
O=S(=O)(c1ccc(Cl)cc1)n1ccc(C(F)(F)F)n1	0
CC1(C)CC(=O)C2=C(C1)Nc1cc(C(=O)c3ccccc3)ccc1NC2c1ccc(F)cc1 (stereo unspecified)	0
CSCCC(NS(=O)(=O)c1cc(C(F)(F)F)cc(C(F)(F)F)c1)C(=O)NNC(=O)c1ccc(Cl)cc1 (stereo unspecified)	0
Cc1cc(N2CCOCC2)nc(N2CCOCC2)n1	0
CCOCCOC(=O)C1=C(C)NC2=C(C(=O)CCC2)C1c1cccc(F)c1 (stereo unspecified)	0
CC(C)(C)NC(=O)c1cc2n(n1)C(C(F)(F)F)CC(c1ccco1)N2 (stereo unspecified)	0
O=S1(=O)CC(c2ccc(Cl)cc2)CS(=O)(=O)C1	0
CCOc1ccc(S(=O)(=O)Nc2cnc3ccccc3c2)cc1	0
Cc1ccc(I)c(C(=O)OCC(=O)c2ccc(Br)cc2)c1	0
COc1ccc(-c2nnc3c4cnn(-c5ccc(C)cc5)c4ncn23)cc1	0
CCCCCOC(=O)C1=C(C)NC2=C(C(=O)CCC2)C1c1ccc(OCC)c(OC)c1 (stereo unspecified)	4.2
SMILES	Dicer inh
O=C1CC(c2ccc(Cl)cc2)Cc2c1cnc1[nH]n(-c3ccccc3)c(=O)c21 (stereo unspecified)	0
Cc1ccc(S(=O)(=O)N/N=C/C(=O)O)cc1	0
Cc1ccc(Cl)c(Nc2ccccc2C(=O)O)c1Cl	0
Cn1c(=O)c(N2CCCCC2)c2c3c(cccc31)C(=O)c1ccccc1-2	0
CC(C)N(CCC#N)C(=O)Nc1ccc(C(C)(C)C)cc1	0
C=CCOc1cccc(C2c3c(oc4ccc(C)cc4c3=O)C(=O)N2CCOC)c1 (stereo unspecified)	0
CCOC(=O)c1c(C)csc1NC(=O)/C(C#N)=C/c1ccc(O)cc1	0
CC(C)OC(=O)c1cnn2c(C(F)(F)F)cc(-c3ccc(F)cc3)nc12	4.7
COc1ccc(NC(=O)c2cnn3c2NC(c2ccco2)CC3C(F)(F)F)c(OC)c1 (stereo unspecified)	0
O=C(CSc1nc2ccccc2nc1N1CCCC1)N1CCN(C2CCCCC2)CC1	3
CCN(CC)C(=O)CSc1nnc2nnc3ccccc3n12	0
O=C(NCc1ccc(F)cc1)c1nc2c(nnn2CC2CCCO2)c(=O)[nH]1 (stereo unspecified)	3.1
CCOC(=O)c1ccc2c(c1)[C@@H]1C=CC[C@@H]1[C@H](c1ccc(C(=O)O)cc1)N2	0
COC(=O)C1Cc2c([nH]c3ccccc23)C(c2ccc(Cl)cc2)N1 (stereo unspecified)	0
CCn1c[n+](CC(O)COc2cccc(OC)c2)c2ccccc21 (stereo unspecified)	0
Cc1ccc2nc(Nc3nc(O)cc(=O)[nH]3)nc(C)c2c1	0
O=S(=O)(NCCCCNS(=O)(=O)c1cccc2cccnc12)c1cccc2cccnc12	5.5
O=C(CN1C(=O)CCC1=O)c1ccc(F)cc1	0
Cc1ccc(O)c(C(=O)NNC(=S)Nc2ccccc2C(F)(F)F)c1	0
O=C(CSc1nc2sc3c(c2c(=O)[nH]1)CCCC3)N1CCCCC1	0
Cc1ccc(OCCSc2n[nH]c3nc4ccccc4n23)cc1	6.2
CCOC(=O)C(=CNc1cc(C(F)(F)F)ccc1N1CCCCC1)C(=O)OCC	0
Cc1cc2c(cc1C)CSC(c1ccccc1Cl)SC2	0
CCOC(=O)CCCCCN1C(=O)S/C(=C/c2ccccc2)C1=S	0
CCOC(=O)c1cnn(C)c1NC(=O)C(Cl)Cl	0
Cn1cnc2c(NCc3ccco3)ncnc21	0
